The text below walks through data of PubChem BioAssay AID778 (Sanford-Burnham Center for Chemical Genomics, 2007).

Structures are written as SMILES. About 20,000 (21%) of roughly 96,000 compounds were called active.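 The calls were made as follows: active = CYP2C19 inhibition above a set limit at 5 µM in the primary screen (cut at about 50% in these data); inactive = the rest.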 The list is a sample of the results.

The inhibition is the drop in the measured response relative to a control, in per cent.

Chain of Cytochrome P450 2C19 (Homo sapiens) (P33261 whole entry, looked up): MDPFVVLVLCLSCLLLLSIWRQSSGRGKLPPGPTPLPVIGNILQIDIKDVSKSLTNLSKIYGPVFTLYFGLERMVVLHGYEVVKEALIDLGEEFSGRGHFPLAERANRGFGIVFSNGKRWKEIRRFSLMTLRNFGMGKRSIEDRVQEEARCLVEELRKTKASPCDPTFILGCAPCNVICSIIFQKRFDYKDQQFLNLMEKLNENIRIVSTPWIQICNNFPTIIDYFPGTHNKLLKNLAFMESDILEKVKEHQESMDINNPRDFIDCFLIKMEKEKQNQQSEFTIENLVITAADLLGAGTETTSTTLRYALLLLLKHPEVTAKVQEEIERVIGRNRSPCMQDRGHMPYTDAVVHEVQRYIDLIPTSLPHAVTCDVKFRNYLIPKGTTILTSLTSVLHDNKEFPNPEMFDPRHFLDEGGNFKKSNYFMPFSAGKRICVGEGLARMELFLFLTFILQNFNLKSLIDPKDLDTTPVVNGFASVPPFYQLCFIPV

This assay addresses Cytochrome P450 2C19 (Homo sapiens) (UniProt P33261). Description: blockers of cytochrome P450 2C19 activity – biochemical, luminescence, ADME assay, primary screen (AID 778).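 Also: plate controls were negative control wells for no effect and 2.5 mM tranylcypromine positive control for full effect.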 The conditions noted are these: CYP2C19 Supersomes, luciferin-H EGE luminescence, 30 min; at 5 µM; active compounds read high.
Take `Cc1ccc(-n2ncc3c(N4CCN(c5ccc(F)cc5)CC4)ncnc32)c(C)c1`: the inhibition was -22.2% (inactive).
Next, `O=C(OCC(=O)c1cccs1)C1=COCCO1`: 2.6% (inactive).
Next, `CC(C)Oc1ccc(CCc2n[nH]c(=S)n2Cc2ccccc2)cc1`: 16.7% (inactive).
As for `O=C(Cn1nnc(-c2ccc3c(c2)OCO3)n1)NCc1ccco1`, the inhibition is 0.8% (inactive).
Regarding `CC(C)NC(=O)C(=O)NCCN1CCN(S(=O)(=O)c2ccc(Cl)cc2)CC1`, the inhibition is 7.4% (inactive).
The same measure for `C=CCN(C(=O)Nc1ccc2oc(C)nc2c1)c1ccccc1`: 14.7% (inactive); for `CCCCN1C(=O)/C(=C2/C=CC=CN2C)SC1=S`: 30.2% (inactive).
The same measure for `O=C(CSCc1ccc(Br)cc1)Nc1ccc(S(=O)(=O)N2CCCCCC2)cc1`: 27.3% (inactive); for `N#C/C(=C(/O)Cc1cccc2ccccc12)c1nc2ccccc2s1`: -0.2% (inactive); for `COc1ccc2oc(=O)c(C(=O)N3CCCc4ccccc43)cc2c1`: 10.2% (inactive).
`CN(C)c1ccnc2sc3c(=O)n(Cc4ccccc4)cnc3c12`: the inhibition was 27.4% (inactive).
Take `CCOc1ccc2[nH]c(=O)c(CN(Cc3nnnn3Cc3ccccc3)CC3CCCO3)cc2c1` (configuration not stated): the inhibition was 8.7% (inactive).
The same measure for `CC(NC(=O)CSc1nc2c(cc1C#N)CN(C)CC2)c1ccccc1` (configuration not stated): 79.6% (active).
Regarding `CCCCOc1ccc(C(=O)NCc2ccco2)cc1`, the inhibition is 20.2% (inactive).
On to `CC(=O)N1CCN(c2cccc(C)c2C)CC1`, for which the inhibition was -2.5% (inactive).
On to `COCCOC(=O)C1=C(C)NC(=O)CC1c1cc2c(cc1Br)OCO2` (configuration not stated), for which the inhibition is 83.7% (active).
As for `O=C(Cc1ccc(S(=O)(=O)N2CCOCC2)s1)NCCC(c1ccccc1)c1ccccc1`, the inhibition was 41.9% (inactive).
As to `Cc1cccc(OCc2nnc(SCn3nnc4ccccc4c3=O)o2)c1`, the inhibition is 31.6% (inactive).
As for `C=CCNC(=O)c1csc(-c2ccccc2)n1`, the inhibition is 67.4% (active).
`CC(C)OCCCNc1nc2c(c(=O)n(Cc3ccccc3F)c(=O)n2C)n1C`: the inhibition was 42.7% (inactive).
Next, `COc1cccc(NC(=O)CN(C)S(=O)(=O)c2ccc(C)cc2)c1`: 78.9% (active); `CCC12CN3CC(CC)(CN(C1)C31C(=O)N(C)c3ccc(C)cc31)C2=O` (configuration not stated): 15.6% (inactive); `Cc1ccccc1N1C(=O)C2ON(c3ccccc3)C(c3ccncc3)C2C1=O` (configuration not stated): 94.6% (active).
The same measure for `COc1ccc2c(c1OC)C(=O)OC2Nc1nc(-c2ccccc2)cs1` (configuration not stated): 12% (inactive); for `Cc1nnc(SCC(=O)N2CCN(c3ccccc3)CC2)n1-c1ccccc1`: -4.9% (inactive); for `Cc1cc(=O)n2nc(N3CCCC3C(=O)NCCCN3CC(C)CC(C)C3)sc2n1` (configuration not stated): 2.4% (inactive).
The same measure for `CCOCCCNC(=O)C(NC(=O)CNC(=O)c1ccccc1)c1ccc(C)cc1` (configuration not stated): -8.2% (inactive).
Turning to `COC(=O)c1ccc(C2C(Oc3ccccc3C)C(=O)N2CCc2ccc(OC)c(OC)c2)cc1` (configuration not stated), the inhibition was 65.2% (active).
Turning to `COc1ccc(CN2CCCCC2C)cc1OC` (configuration not stated), the inhibition was 3% (inactive).
In the case of `COc1ccc2oc(=O)c(C(=O)N3CCN(c4ccccc4F)CC3)cc2c1`, the inhibition is 9.7% (inactive).
Take `CCOc1ccc(C(=O)NC(C(=O)NCc2ccccn2)C(C)C)cc1` (configuration not stated): the inhibition is 26.7% (inactive).
As for `O=C(Nc1sc2c(c1-c1nc3ccccc3[nH]1)CCCC2)C1CC1`, the inhibition is 9.4% (inactive).
Consider `O=C1c2ccccc2C(=O)c2c1cccc2N1CCN(Cc2ccccc2)CC1`, for which the inhibition was 13.4% (inactive).
On to `Cc1nn(C)c(Oc2ccccc2)c1[N+](=O)[O-]`, for which the inhibition is 64% (active).
Consider `COc1cc2ccccc2cc1C(=O)Nc1ccc(S(=O)(=O)Nc2cc(C)on2)cc1`, for which the inhibition is -10.1% (inactive).
On to `COc1ccc([N+](=O)[O-])cc1C1NN=C(c2cccc3ccccc23)S1` (configuration not stated), for which the inhibition was 32.4% (inactive).
In the case of `Cc1ccc(OC(=O)c2cc3ccccc3o2)cc1`, the inhibition is -12.8% (inactive).
In the case of `Cc1ccc(-n2ncc3c(=O)n(-c4ccc(C)c(C)c4)c(-c4ccco4)nc32)cc1`, the inhibition is 30.9% (inactive).
Regarding `C=CCNC(=O)c1sc(SC)cc1-c1ccc(Cl)cc1`, the inhibition is 83.9% (active).
For the molecule `CS(=O)(=O)c1ccc2nc(NC(=O)C3CCCCC3)sc2c1`, the inhibition was -0.8% (inactive).
In the case of `CCCOC(=O)Nc1ccccc1C(N)=O`, the inhibition was 5.8% (inactive).
Take `O=C(COc1ccccc1Cl)Nn1cnnc1`: the inhibition is 41.3% (inactive).
Turning to `Cc1ccc(C(=O)NCC2CCCO2)o1` (configuration not stated), the inhibition was -1.3% (inactive).
Regarding `O=C(Nc1ccc(Cl)cc1)c1ccsn1`, the inhibition is 25.4% (inactive).
Next, `CC1(C)C2CCC1(C)C(OC(=O)CCn1ccnc1)C2` (configuration not stated): 99.5% (active); `CN=C1S/C(=C\c2ccc(Sc3ccc(Cl)cc3)o2)C(=O)N1C`: 7.4% (inactive); `CCc1nnc(NC(=O)CSc2nnc(COc3ccc(C#N)cc3)n2-c2ccccc2)s1`: 4.5% (inactive).
Next, `O=C(O)C1CCCN1S(=O)(=O)c1ccc2c(c1)CCC2` (configuration not stated): -10.4% (inactive).
In the case of `Cn1c(=O)[nH]c(=O)c2c1nc(Br)n2CCCCSc1nc2ccccc2o1`, the inhibition is 38.5% (inactive).
For `CCCc1nc2sc3c(c2c(=O)n1NC(=O)CCCl)CCCC3`, the inhibition was 88.5% (active).
The same measure for `O=C(Nc1ccc2c(c1)CCC2)c1cccc(S(=O)(=O)N2CCN(c3ccc(F)cc3)CC2)c1`: 26% (inactive); for `COc1ccc(-n2nnnc2SCC(=O)Nc2ccccc2)cc1`: 48.1% (inactive); for `CCCCNc1nc2ccccc2nc1NS(=O)(=O)c1cccs1`: 2.4% (inactive).
Consider `CC12COC3(C(=O)Nc4ccc(Cl)cn4)CC1CCC32C` (configuration not stated), for which the inhibition was 16.5% (inactive).
For `COCc1nc2ccccc2n1Cc1ccccc1Br`, the inhibition is 55.6% (active).
As for `O=C(Cc1cccc2ccccc12)Nc1ccc2oc(-c3ccccc3)nc2c1`, the inhibition is 5.7% (inactive).
On to `COc1cc(OC)cc(C(=O)Nc2ncc3c(n2)CC(C)(C)CC3=O)c1`, for which the inhibition was 9.1% (inactive).
`Cc1ccc(NC(=O)C(C)c2cccc(C(=O)c3ccccc3)c2)cc1` (configuration not stated): the inhibition was 92.1% (active).
On to `COc1ccc(C(C(=O)NCc2ccccc2)N(Cc2cccs2)C(=O)c2cnccn2)cc1` (configuration not stated), for which the inhibition is 47% (inactive).
Turning to `CC(C)(C)c1ccc(C(=O)NNC(=O)Cc2ccccc2)cc1`, the inhibition is 23.9% (inactive).
With `Cc1ccc(NC(=O)Nc2ccc3oc(C)nc3c2)cc1`, the inhibition was 3% (inactive).
Next, `Cn1c(=NC(=O)C2CC2)sc2cc(F)cc(F)c21`: 13.8% (inactive).
